USP2a inh = USP2a (human) protease inhibition; USP2 core, Ub-CHOP2 coupled fluorogenic reporter, 485/531; Potency, µM (series often up to 38.3 µM), inactives show at the highest dose activity change, negative = inhibition, actives largely listed as inhibitors; actives 0.01% (n = 330,000); O75604;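 also: potency is read from the fitted curve at half-maximal effect; plate controls were DMSO wells for no effect and full inhibition by NEM control for full effect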
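USP2 core (10nM final) preincubated 30min RT with compound in 20mM Tris-HCl pH 8.0, 2mM CaCl2, 2mM beta-mercaptoethanol, 0.05% CHAPS; 25nM Ub-CHOP2 plus 25nM reporter substrate added, fluorescence (Ex485/Em531) read after 60min.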
FBPA coupling cs = coupling enzyme interference in Giardia aldolase counter-screen; actives 0.67% (n = 290,000); AID 2472; coupling enzyme system counterscreen, AmpLite Red fluorescence; activity change, negative = inhibition, % at 58.2 µM, hits read low; in the data active = activity change below about -30%
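Activity here indicates interference with the coupling reaction, not aldolase inhibition. Compounds at 57.5 uM final met coupling enzymes for 10 min at RT; substrate and AmpLite Red detection followed, with a 525/598 nm fluorescence read after 20 min.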
VDR inhibitor = inhibitors of human vitamin D receptor. VDR-SRC2-3 peptide fluorescence polarization, 2 h. Potency, µM, for inactives: max response, negative = inhibition, most hits filed as inhibitors. actives 0.93% (n = 400,000). AID 504847; also: potency is read from the fitted curve at half-maximal effect
Target sequence (P11473 whole entry, looked up): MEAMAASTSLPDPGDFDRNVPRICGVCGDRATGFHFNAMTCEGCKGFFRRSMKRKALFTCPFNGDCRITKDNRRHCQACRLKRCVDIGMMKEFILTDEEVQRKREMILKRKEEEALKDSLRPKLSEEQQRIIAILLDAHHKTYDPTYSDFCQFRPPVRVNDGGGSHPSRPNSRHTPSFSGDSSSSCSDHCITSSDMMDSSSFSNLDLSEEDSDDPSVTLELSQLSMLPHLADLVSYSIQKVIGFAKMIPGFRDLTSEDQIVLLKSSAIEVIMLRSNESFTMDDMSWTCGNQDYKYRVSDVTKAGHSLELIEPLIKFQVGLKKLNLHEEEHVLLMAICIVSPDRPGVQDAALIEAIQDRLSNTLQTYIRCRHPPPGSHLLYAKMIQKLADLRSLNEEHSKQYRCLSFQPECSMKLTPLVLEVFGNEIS
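Inhibition of the VDR/SRC2-3 peptide interaction is quantified by fluorescence polarization. Compounds (23 nl, pintool) incubate with the reagents for 2 hours at ambient room temperature.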
GALK inhibitor = blocks human galactokinase activity; P51570; Purified GALK, Kinase-Glo residual ATP luminescence; Potency, µM (highest dose often 57.5 µM), without a hit: top-dose activity change, negative = inhibition, hits mostly inhibitors; actives 0.007% (n = 270,000); AID 1868; also: potency is read from the fitted curve at half-maximal effect
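5 nM enzyme, 35 uM ATP, 100 uM galactose, 20 mM HEPES pH8.0, 5 mM MgCl2; 1 h RT; residual ATP by Kinase-Glo Plus luminescence, qHTS format.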
PLK1 PBD block = inhibitors of human PLK1 polo-box domain binding; AID 720504; Plk1 PBD binding of FITC phosphopeptide, fluorescence polarization; Potency, µM, without a hit: max response, negative = inhibition, usual class: inhibitors; actives 2.8% (n = 360,000); P53350; also: potency is read from the fitted curve at half-maximal effect; series mostly up to about 57 µM; nearly all actives have a fitted effect of over 65% in size
USP1-UAF1 inh = inhibitors of human USP1/UAF1 deubiquitinase; O94782; recombinant USP1/UAF1, Ub-Rhodamine cleavage fluorescence; Potency, µM (series often up to 57.1 µM), for the others: top-dose activity change, negative = inhibition, actives largely listed as inhibitors; actives 0.23% (n = 390,000); also: potency is read from the fitted curve at half-maximal effect; nearly all actives have a fitted effect of over 60% in size
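USP1/UAF1 complex (1 nM) preincubated 15 min at room temperature with compound, then Ub-Rho substrate (150 nM final) added. Kinetic fluorescence at 480/540 nm over 6 reads at 60 s intervals; 50 mM HEPES pH 7.8, 0.5 mM EDTA, 0.1 mg/ml BSA, 1 mM TCEP, 0.01% Tween-20.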
Numbers without * were called inactive; ? = inconclusive; / = no result shown; ! = a repeat was not active. Shown are actives, neighbours in structure and some others; about 3.2% of the full set was active somewhere. Unless noted, calls follow the shape of the dose curve; as a rule, active = well fitted curve in the direction sought with a large enough effect; inconclusive = small, poorly fitted or top-dose-only effect, or another doubt; inactive = no such curve, though single readings can be large; an effect the other way counts as inactive or inconclusive. Unless noted, % is scaled to controls: 0 for no effect and ±100 for the full control effect.

SMILES	USP2a inh	FBPA coupling cs	VDR inhibitor	GALK inhibitor	PLK1 PBD block	USP1-UAF1 inh
O=C(OC1Cc2c(O)cc(O)cc2OC1c1cc(O)c(O)c(O)c1)c1cc(O)c(O)c(O)c1 (centres undefined)	/	-14	50µM*	/	/	/
N=C1/C(=C\c2ccc(OC(=O)c3ccccc3Cl)cc2)C(=O)N=C2SC(N3CCOCC3)=NN12	-2%	/	?	-19%	30µM*	?
COC(=O)C1=C(c2c(C)noc2C)C[C@@H]2CC[C@H]1N2C(=O)N1CCc2cc(OC)c(OC)cc2C1	1%	/	-5%	/	2%	-30%
CCOC(=O)CC(SP1(=S)OCC2(CC=CCC2)CO1)C(=O)OCC (centres undefined)	/	/	-11%	/	-9%	-6%
NN=C1C(Cl)=C(Cl)C(Cl)=C1Cl	/	/	/	/	-23%	-12%
CCN1C[C@]2(C)CCC(OC)[C@@]34C5C[C@@H]6CC[C@@](O)(C5C(=O)O6)[C@@H](C(O)C23)[C@@H]14 (some centres undefined)	/	-1	2%	/	/	/
Cc1ccc(NC2C(=O)NC(=O)NC2=O)cc1	/	/	14µM*	/	-26%	?
Cc1c(C=O)c2ccccc2n1Cc1cccc(F)c1	-1%	3	20µM*	2%	?	-16%
C#CCOc1ccc(Br)cc1C(c1c(C)[nH][nH]c1=O)c1c(C)[nH][nH]c1=O	1%	4	-21%	-4%	?	-24%
O=C(NCc1ccccc1)Oc1cccc(Cl)c1	-3%	0	3%	-2%	8.4µM*	-6%
CN1CCC(O)(c2ccc(Cl)cc2)C(C(=O)c2ccc(Cl)cc2)C1 (centres undefined)	-1%	2	?	8%	4.7µM*	-15%
C[n+]1ccc(-c2ccncc2)cc1	1%	2	6%	7%	2%	-13%
N/C(=N\N=C/c1ccc(-c2ccc(O)c(C(=O)O)c2)o1)N[N+](=O)[O-]	-1%	-4	-9%	-11%	11µM*	-18%
CNC1=CN(O)C(c2ccccc2)=c2cc(Cl)ccc2=N1	/	2	?	/	/	/
CCCCCCCC/C=C\CCCCCCCC(=O)OC[C@@H](COP(O)(O)=S)OC	/	7	18µM*	/	/	/
Clc1ccc(CNC2CN3CCC2CC3)cc1 (centres undefined)	0%	2	-2%	1%	-4%	-14%
Cc1cccc(-n2c(/C=C/c3c(C)[nH]c4ccccc34)nc3ccccc3c2=O)c1	/	/	-10%	/	/	-2%
Brc1ccccc1	0%	3	-12%	2%	-13%	20%
Cc1cccc(-n2c(O)c(/C=C/C=Nc3ccccc3)c(=O)[nH]c2=O)c1	?	-7	9%	1%	51%	?
O=P(Nc1cccc(Cl)c1)(Oc1ccccc1)Oc1ccccc1	-7%	1	7%	-1%	8%	-27%
O=C(O)Cc1cnc[nH]1	/	/	4%	/	-12%	-14%
CCOP(=S)(OCC)Oc1nc(Cl)c(Cl)cc1Cl	-1%	1	32µM*	/	30µM*	-30%
CC1=NN(c2ccccc2)C(=O)C1/C=C1/C(=O)NC(=O)N(c2cccc(C)c2)C1=O (centres undefined)	3%	9	/	-2%	/	/
N=C1c2ccccc2CN1c1cccc([N+](=O)[O-])c1	0%	0	-1%	2%	-4%	-16%
COc1c2c(cc3c1OCO3)C13C=CC(OC)CC1N(C2)CC3O (centres undefined)	/	8	7%	/	/	/
SMILES	USP2a inh	FBPA coupling cs	VDR inhibitor	GALK inhibitor	PLK1 PBD block	USP1-UAF1 inh
Brc1c(NC2=NCCN2)ccc2nccnc12	-1%	-21	45µM*	-1%	/	/
COc1ccc(N=Nc2c(O)[nH]c(=S)[nH]c2=O)cc1	2%	3	-8%	2%	-20%	-27%
Cc1ccccc1-n1c(O)c(/C=C2/C(c3ccccc3)=Nc3ccccc32)c(=O)[nH]c1=O	0%	-1	89µM*	-6%	6.7µM*	-8%
O=C1CCN(C(=O)CNC(=O)Cc2ccccc2)CC1	2%	1	-11%	16%	0%	-12%
CCOC(=O)N(c1ccccc1)P1(=S)OCCO1	-1%	-1	79µM*	2%	12µM*	7%
CCOC(=O)c1c(NC(=O)c2ccc(OC)cc2)sc2c1CCCCC2	/	/	?	/	/	-17%
COc1ccc2c(C)c(CC(=O)N3C[C@H]4C[C@@H](C3)c3cccc(=O)n3C4)c(=O)oc2c1	-1%	-5	6%	/	-2%	-23%
C/C(=N\NC(N)=O)c1c(O)n(C)c(=O)n(C)c1=O	10%	0	-10%	1%	30µM*	-8%
COC(=O)C1=Nc2ccccc2/C1=C\c1c(O)n(-c2cc(OC)ccc2OC)c(=O)[nH]c1=O	-1%	8	?	0%	3.4µM*	-20%
CN(C)c1ccc(C=C(C#N)C#N)cc1	4%	-1	-2%	-1%	-16%	4%
C/C(=N\N1CCCCCC1)c1c(O)n(C)c(=O)n(C)c1=O	8%	-1	/	-1%	/	/
Cc1ccc(-n2c(O)c(/C=C3/C(c4ccccc4)=Nc4ccccc43)c(=O)[nH]c2=O)cc1	3%	3	-24%	-3%	8.4µM*	-23%
CCc1cc2c(cc1-c1csc(C/C(N)=N/O)n1)C(C)(C)CCC2(C)C	/	/	/	/	-10%	-24%
Oc1cc(Cl)c(Cl)c(Cl)c1	/	/	-11%	/	-3%	-25%
O=c1[nH]c(=O)n(CCC2=CCCCC2)c(O)c1/C=N/N1CCOCC1	0%	-1	-7%	5%	1%	-15%
O=C1NC(=O)N(Cc2cccs2)C(=O)/C1=C/c1ccc(N2CCOCC2)cc1	1%	5	?	-2%	3µM*	-11%
CN1CN=C(N[N+](=O)[O-])N(Cc2ccco2)C1	1%	3	?	2%	-3%	-20%
COc1ccc2c(c1)NP(=S)(Oc1ccccc1)N2 (centres undefined)	6%	-4	?	4%	15µM*	-22%
C[C@@H](COc1ccccc1)N(CCCl)Cc1ccccc1	/	0	25µM*	/	/	/
CCCCCNc1c(C(=O)OCC)c(=O)[nH]c2ccccc12	4%	2	-18%	2%	27µM*	-18%
ClC1=C(Cl)C(Cl)(C2(Cl)C(Cl)=C(Cl)C(Cl)=C2Cl)C(Cl)=C1Cl	/	-14	3.2µM*	/	/	/
C=C1C([C@@]2(C)C(OC(C)=O)CC(=O)O[C@@](C)(COC(C)=O)C2CC(=O)OC)C(OC=O)C(OC(=O)C(OC(C)=O)C(C)CC)[C@]2(C)C(c3ccoc3)CC(=O)C12O (some centres undefined)	/	-1	0%	/	/	/
C[C@@H](N)Cc1cnc[nH]1	/	2	79µM*!	/	4%	-9%
CCN1C(=O)NC(=O)/C(=C\c2ccc(N3CCOCC3)cc2OC)C1=O	1%	0	/	/	/	/
